# Only some compounds are listed: those with a hit (about 6% of all), similar ones and a draw of the others.
# D1 ag: Allosteric Agonists of the Human D1 Dopamine Receptor: qHTS; D(1A) dopamine receptor (Homo sapiens), P21728; HEK293 T-REx D1 cells, calcium flux, agonist mode; activation, % at 2 µM; 1% of 360,000 active; in the data active = activation above about 30%; also: 0% is about no effect
#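 Tetracycline-induced HEK293 TREx D1 cells, force-coupled to calcium signalling, were dye-loaded with a no-wash calcium kit. Compound was pin-added after a 10 s baseline. Fluorescence was read kinetically at 1 cycle/s for 180 s, with calcium rises flagged as agonism.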
# DRD3 agonist: qHTS of D3 Dopamine Receptor Agonist: qHTS. D(3) dopamine receptor (Homo sapiens), P35462. D3R DiscoveRx beta-arrestin cells, luminescence, 90 min. max activation, %. 0.58% of 410,000 active; in the data active = max activation above about 30%; also: 0% is about no effect
# Target sequence (P35462 whole entry, looked up): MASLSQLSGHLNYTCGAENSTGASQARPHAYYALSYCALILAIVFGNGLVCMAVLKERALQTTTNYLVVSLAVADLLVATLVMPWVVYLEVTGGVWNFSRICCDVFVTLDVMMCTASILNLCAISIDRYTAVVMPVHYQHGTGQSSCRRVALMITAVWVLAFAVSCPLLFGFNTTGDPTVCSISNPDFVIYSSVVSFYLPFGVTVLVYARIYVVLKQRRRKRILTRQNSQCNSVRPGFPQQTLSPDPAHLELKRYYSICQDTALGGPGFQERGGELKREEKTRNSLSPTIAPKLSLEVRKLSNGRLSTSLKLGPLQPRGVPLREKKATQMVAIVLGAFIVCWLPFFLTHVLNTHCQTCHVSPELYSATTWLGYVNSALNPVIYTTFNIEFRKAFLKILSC
#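 Cells at 1500/well, incubated overnight, then treated with pinned compounds (dopamine as control) for 90 min at 37 degrees C. DiscoveRx reagent added for 30 - 60 minutes at room temperature; luminescence read.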
# D1 antag: Antagonist of Human D 1 Dopamine Receptor: qHTS. D(1A) dopamine receptor (Homo sapiens), P21728. HEK293 TREx D1 cells, calcium flux, dopamine EC80; active compounds read low. activity change, negative = inhibition, % at 10 µM. 3.2% of 360,000 active; in the data active = activity change below about -30%; also: % is scaled to controls: 0 for no effect and ±100 for the full control effect
#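 HEK293 T-REx cells expressing inducible, force-coupled D1 receptor; no-wash Ca dye, 30–90 min RT. Cmpd → 180 s read at 1 Hz → EC80 DA → 180 s read.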
# D1 potentiator: Potentiators of Human D1 Dopamine Receptor: qHTS; HEK293 TREx D1 cells, calcium flux, dopamine EC20 potentiation; potentiation, % at 10 µM; 0.036% of 360,000 active; in the data active = potentiation above about 30%; also: 0% is about no effect
# D3 antag: qHTS of D3 Dopamine Receptor Antagonist: qHTS | D3R cells, DiscoveRx beta-arrestin luminescence, antagonist mode; active compounds read low | 2.5% of 360,000 active | D(3) dopamine receptor (Homo sapiens), P35462 | AID 652054, 2013 | max response, negative = inhibition, %; in the data active = max response below about -50%; inconclusive = no clear call, values can overlap the other calls; also: % is scaled to controls: 0 for no effect and ±100 for the full control effect
#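 Cells plated overnight at 1500 cells/well, then exposed to library compounds with dopamine controls for 90 minutes at 37 degrees C. DiscoveRx reagent added for 30–60 minutes at room temperature; luminescence read, quantitative HTS format.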
# * marks the source's active call; other numbers are inactive results; ? = inconclusive; nt = no result given; ! = not confirmed by another sample.
SMILES,D1 ag,DRD3 agonist,D1 antag,D1 potentiator,D3 antag
CCOc1ccc(N=Nc2ccc(O)c3ncccc23)cc1,9.7,-2.9,2.2,9.6,-58.4*
Cc1ccc2c(CC(=O)OC(C)C(=O)NCc3ccc4c(c3)OCO4)coc2c1 (stereo unspecified),9.1,-0.7,-32.3*,-3.4,45.7
Cc1ccc(Nc2c(-c3ccc(N4CCOCC4)cc3)nc3c(C)cccn23)cc1,3.4,3.9,-31.8*,-1.4,nt
Cc1cc2cc(CNC(=O)c3cccc([N+](=O)[O-])c3)ccc2n1C,-1.3,0.8,-28.9,-3.5,3.4
CC(=O)c1ccc(OCc2cc(C(=O)N3CCCCC3c3cccnc3)no2)cc1 (stereo unspecified),19.7,1.9,-33.4*,-6.4,-3.6
Clc1cccc(OCCOCCN2CCNCC2)c1Cl,nt,-44.8,nt,nt,?
CC1CCN(CC(O)COCCOc2ccc(Br)cc2)CC1 (stereo unspecified),15.7,-3.2,-10.7,-6.3,21.2
CC(=O)N1CCN(C(C)=O)C1c1ccccc1,6.2,0.9,-7.3,-4.3,-10.6
COc1cc(CNCc2ccc(Br)cc2)cc(OC)c1,82.4*,-13.7,-4.0,-7.8,-7.3
OC(c1ccc(F)c(F)c1)c1nc(-c2ccoc2)cs1 (stereo unspecified),nt,-14.2,nt,nt,-9.2
O=C1CCCc2cc(S(=O)(=O)N3CCCC(C(=O)Nc4ccc(F)c(Cl)c4)C3)ccc2N1 (stereo unspecified),1.9,0.9,-12.6,-3.5,nt
CCOc1ccc(/C=C/C(=O)N(CC)CC(=O)Nc2ccc3c(c2)OCCO3)cc1OCC,-0.2,-18.1,-16.3,-13.3,-56.6*
CC(C)N(Cc1nccn1C)C(=O)c1cc(COc2ccc3ncccc3c2)on1,7.8,3.2,-6.7,0.8,-3.8
CCOC(=O)c1ccc(Nc2nc3nonc3nc2Nc2cccc(C)c2C)cc1,23.6,9.7,-39.3*,-3.5,nt
Cn1c(=O)c2c(nc(CN3CCN(C(=O)c4ccco4)CC3)n2CCc2ccccc2)n(C)c1=O,0.2,-3.0,-73.9*,1.5,-3.6
Cc1c(N=C2N=C(NC(=O)c3cccs3)c3ccccc32)c(=O)n(-c2ccccc2)n1C,40.8*,1.1,-16.2,-4.8,27.9
CC(C)(C)CC(C)(C)NCC(O)COc1ccc2c(c1)CCC2 (stereo unspecified),nt,2.9,nt,nt,-63.0*
CCOC(=O)C1(C)CCCN(C(=O)c2ccc(C)c(F)c2)C1 (stereo unspecified),nt,3.0,nt,nt,0.4
Cc1cccc(C2c3[nH]c4ccccc4c3CCN2C(=O)c2cc(CC(C)C)[nH]c(=O)n2)n1 (stereo unspecified),3.1,-0.3,-1.9,2.8,4.6
Cc1nn(C)c(C(=O)Nc2c(C)nn(Cc3c(F)c(F)c(F)c(F)c3F)c2C)c1Br,25.8,-3.1,-15.5,-7.1,34.7
Cc1cc2ccccc2n1CCNC(=O)C(C)C,3.0,-12.0,-6.4,-6.6,0.0
CCC1CN(CC(=O)NCc2cccc(Br)c2)c2ccccc2S1 (stereo unspecified),1.1,-0.1,-35.3*,-3.7,nt
CCc1ccc(NC(=O)c2cc3sc(Cl)cc3n2C)cc1,2.7,-17.3,-42.7*,-5.2,nt
CCNc1nc(NCc2ccccc2)nc(SCC(N)=O)n1,1.9,-11.3,-7.4,-6.0,-4.5
CC(C)(C)C(=O)OCC(=O)[C@H]1CC[C@H]2[C@@H]3CCC4=CC(=O)CC[C@]4(C)[C@H]3CC[C@]12C,nt,-5.4,nt,nt,nt
SMILES,D1 ag,DRD3 agonist,D1 antag,D1 potentiator,D3 antag
O=C(/C=C/c1ccc(N2CCCCC2)c([N+](=O)[O-])c1)c1ccc(O)cc1,4.3,1.5,6.2,-6.3,-20.3
N#CN1CCC(N[S+](=O)([O-])c2cccc(F)c2)CC1,1.5,nt,-19.8,13.4,nt
Cc1cc(C)n(C(=O)CCCC(=O)n2nc(C)cc2C)n1,2.2,2.1,-31.6*,-10.4,9.0
OCCCn1c(C2CCCN2c2nc(-c3ccc(F)cc3)cs2)nc2cc(Cl)c(Cl)cc21 (stereo unspecified),nt,-44.4,nt,nt,-55.7*
CC(C)(C)CN1CCNC[C@H]1Cc1cccc2ccccc12,18.1,4.7,4.3,1.1,-4.1
CN1CCN(c2ccc(-c3cc(NC=O)c4ncc(-c5ccc(F)cc5)n4c3)cc2)CC1,nt,-13.5,nt,nt,?
O=C1NC[C@H](Cc2ccccc2)N(CC2CCN(CCc3ccccc3)CC2)C1=O,nt,-37.5,nt,nt,-19.4
CC1CCCN(C(=O)c2nn(C)c3c2CS(=O)(=O)c2ccccc2-3)C1 (stereo unspecified),-0.2,-4.7,18.4,-4.8,-16.1
O=C1c2cccc3c([N+](=O)[O-])ccc(c23)C(=O)N1c1ccccn1,3.7,-10.4,-42.1*,-10.8,-99.8*
CCOc1cc(/C=C(/C#N)C(=O)Nc2ccc(O)cc2)cc(Br)c1O,47.6*,-9.1,8.6,-5.0,-20.3
COc1ccc(C(=O)NC(=S)N2CCN(c3ccc([N+](=O)[O-])cc3)CC2)cc1,4.8,-2.5,-30.6*,-4.9,?
Cc1cc(CNC(=O)C2CCC(=O)N(CCc3cccc(F)c3)C2)nn1C (stereo unspecified),2.0,-3.6,1.1,-1.2,-3.6
Cc1ccc(S(=O)(=O)N2CCOCC2)cc1NC(=O)COC(=O)c1cccnc1Cl,4.4,11.3,-64.2*,-5.5,-1.9
COc1ccc(C(=O)N2CCCC(Nc3ccc(F)c(F)c3)C2)c(OC)n1 (stereo unspecified),-0.6,4.9,-35.0*,4.4,0.1
O=C(Nc1ccc(N2CCCCC2)c(Cl)c1)c1ccc(N2CCOCC2)c([N+](=O)[O-])c1,0.9,-5.7,-48.1*,-7.8,-12.8
CC(C)N1CCc2c(sc(NC(=O)c3ccc(S(=O)(=O)N4CCOCC4)cc3)c2C(N)=O)C1,1.9,-5.1,-3.8,-4.1,1.3
NC(=O)Cn1c(=O)n(Cc2ccccc2)c(=O)c2cccnc21,1.3,4.1,3.5,-1.9,-5.5
CCc1ccc(NC(=O)C2CCN(c3nn4c(=O)cc(C)nc4s3)CC2)cc1,-1.3,8.3,0.3,2.2,nt
CCN1CCc2c(sc(NC(=O)c3ccc(S(=O)(=O)N(CC)c4ccccc4)cc3)c2C(N)=O)C1,147.7*,-2.9,-20.5,-4.1,-15.3
CN(Cc1ccccc1)c1ncnc2sccc12,9.2,7.7,-18.1,nt,-14.5
Cc1cccc2cc(CN(Cc3ccco3)C(=O)Nc3cccc(C#N)c3)c(Cl)nc12,14.1,3.6,-55.0*,-7.6,7.0
Cc1ccc(C(NC(=O)C2CCN(CCOc3ccc(Cl)cc3)CC2)c2ccccn2)cc1 (stereo unspecified),nt,-12.3,nt,nt,-94.5*
CCOc1ccc(NC2=C(OC)C(=O)c3ccccc3C2=O)cc1,-0.3,11.1,-32.6*,-1.8,-22.8
Cc1ccc(CNC(=O)c2cnc3c(-c4ccc(F)cc4)c(C)nn3c2C)o1,1.7,6.5,-42.8*,-8.6,nt
COc1ccc(Nc2ncnc3c2cnn3-c2ccc(C)cc2)cc1Cl,-0.6,-5.7,-64.7*,-3.9,nt

# Source: PubChem BioAssay
